From PubChem BioAssay AID434927 (Sanford-Burnham Center for Chemical Genomics, 2010)
Unmarked numbers belong to inactive results. Activity calls are given as the source filed them.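 The calls were made as follows: active = inhibition above about 23% in any of six single-dose repeats (limit read from the data); inactive = the rest.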

The molecules below were run against Intestinal-type alkaline phosphatase (Homo sapiens) (UniProt P09923) (assay: suppression of intestinal alkaline phosphatase activity – biochemical, luminescence, single concentration, uHTS hits, confirmation (AID 434927;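 also: plate controls were DMSO wells with enzyme for no effect and wells lacking enzyme for full effect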)). Settings: purified human IAP, CDP-Star luminescence, 30 min; at 8.3 µM; stronger effect = higher value.
Sequence of Intestinal-type alkaline phosphatase (Homo sapiens) (P09923 whole entry, looked up): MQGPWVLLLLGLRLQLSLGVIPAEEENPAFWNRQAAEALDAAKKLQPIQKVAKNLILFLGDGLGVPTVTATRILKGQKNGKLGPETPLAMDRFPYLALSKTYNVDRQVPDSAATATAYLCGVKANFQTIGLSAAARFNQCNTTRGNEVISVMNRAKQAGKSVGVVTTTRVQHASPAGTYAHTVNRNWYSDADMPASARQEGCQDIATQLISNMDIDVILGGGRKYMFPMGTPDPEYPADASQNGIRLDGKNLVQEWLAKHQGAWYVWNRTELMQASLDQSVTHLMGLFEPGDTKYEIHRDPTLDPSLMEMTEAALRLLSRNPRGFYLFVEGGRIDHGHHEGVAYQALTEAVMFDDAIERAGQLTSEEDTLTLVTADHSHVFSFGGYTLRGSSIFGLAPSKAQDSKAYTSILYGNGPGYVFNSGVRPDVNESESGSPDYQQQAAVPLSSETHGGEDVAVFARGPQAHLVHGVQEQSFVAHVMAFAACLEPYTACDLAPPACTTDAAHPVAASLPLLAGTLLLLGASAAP

Row | SMILES | inhibition
1 | COc1ccc(NC(=S)NNC(=O)c2nnn(-c3ccccc3)c2C)cc1 | 24% (active)
2 | Cc1nc2c3ccccc3nc(NNC(=O)CCC(=O)NCCC(C)C)n2n1 | -64.4%
3 | Nc1ccc(-c2c3ccc(=O)cc-3oc3cc(O)ccc23)cc1C(=O)O | 64.5% (active)
4 | Cc1ccc(Cl)cc1NC(=O)C(=O)N/N=C/c1ccc2c(c1)OCO2 | 40.1% (active)
5 | COc1ccc(C(=O)Nc2cccc3c2C(=O)NC3=O)cc1S(=O)(=O)N1CCOCC1 | -85.1%
6 | N#Cc1cc(Oc2ccccc2)c(-n2nnc3ccccc32)cc1C#N | 40.7% (active)
7 | c1ccc(-c2cccc(-c3ccccn3)n2)nc1 | -113%
8 | Cc1cc(C)n(C(=O)C23CC4CC(CC(C4)C2)C3)n1 | -126%
9 | CCOc1ccc(CC(=O)NNC(=S)NCCc2ccccc2)cc1 | 77.5% (active)
10 | O=C(NNc1ncnc2c1cnn2-c1ccc(F)cc1)c1ccco1 | -47.2%
11 | CC1Cn2c(nnc2C23CC4CC(CC(C4)C2)C3)S1 (centres undefined) | 95.1% (active)
12 | CCOc1cccc(-c2nc(C(N)=O)c3[nH]c(=O)n(-c4cccc(Cl)c4)c3n2)c1O | -74.5%
13 | N#CCN1C(=S)N=C(Nc2cccc(Cl)c2)C12CCCCC2 | -55.5%
14 | O=C(NC1CCCCCC1)c1ccc(-n2cnnc2)cc1 | -58.8%
15 | Cc1cccn2c(=O)c3cc(C(=O)NC4CCCC4)c(=N)n(C4CCCCC4)c3nc12 | -122%
16 | O=C(CSc1nc(-c2cccs2)cc(C(F)(F)F)n1)NCc1ccccc1 | 36.7% (active)
17 | C[C@@H](NC(=O)c1[nH]cnc1C(=O)Nc1ccon1)c1ccccc1 | -80%

Row | SMILES | inhibition
18 | O=C(O)C1OC(Oc2c(-c3ccc(O)c(O)c3)oc3cc(O)cc(O)c3c2=O)C(O)C(O)C1O (centres undefined) | 32.1% (active)
19 | COc1ccc(C2=Nc3cc(C)ccc3OC2)cc1 | 58.3% (active)
20 | C=CCn1c(O)c(N=Nc2ccccc2O)c2ccccc21 | 36.2% (active)
21 | Cc1ccc(NC(=O)C2CC(=O)Nc3nc4ccccc4n32)c(C)c1 (centres undefined) | 38.4% (active)
22 | COC(=O)c1ccccc1-c1c2ccc(=N)cc-2oc2cc(N)ccc12 | 34.6% (active)
23 | Cc1cc(OCC(=O)Nc2ncn[nH]2)ccc1Cl | -87%
24 | CN(Cc1ccccc1)C(=O)c1[nH]cnc1C(=O)Nc1nccs1 | -141%
25 | CC1=NN(Cc2ccccc2)C(=O)/C1=C\c1ccc(N(C)C)cc1 | 65.6% (active)
26 | COc1ccccc1C1CN(c2ccccc2)N=C1c1cccs1 (centres undefined) | -128%
27 | COc1cc(NC(=O)NCC2CCN(Cc3ccccc3Cl)CC2)cc(OC)c1OC | -142%
28 | O=C(O)COn1c(-c2ccc(Cl)cc2)nc2ccc(Cl)cc21 | 26.6% (active)
29 | CC(=O)N1CCOc2ccc(S(=O)(=O)N3CCCC(C)C3)cc21 (centres undefined) | 54% (active)
30 | O=C1Nc2ccccc2/C1=N\N=C\c1ccc(O)c(O)c1 | 61.5% (active)
31 | CC1(C)C[C@@H](O)CC2(C1)C[C@]1(C)CC(O)[C@H]2C(C)(C)C1 (some centres undefined) | -93.3%
32 | CC[n+]1c(/C=C/c2c[nH]c3ccccc23)ccc2cc(C)ccc21 | -85.7%
33 | O=C(N/N=C/c1c(O)ccc2ccccc12)c1[nH]ncc1Br | 42.8% (active)
34 | CCOc1cc(/C=N/NC(=O)C(=O)N/N=C/c2ccc(O)c(OCC)c2)ccc1O | -47.6%
